Laboratory results as given in PubChem BioAssay AID1159580 (chemical genetic matrix, 2015).
“And” between values parts separate entries of the source, which are not always exact repeats. Equal entries are not always repeated. Hit rate of the full screen: of about 5,500 compounds, about 2,000 (36%) were called active. Another 18% or so got no clear call; they are omitted. No stated cut-off is given here; in the data, active means normalized growth mostly below about 0.91 (no sharp cut-off); inconclusive means no clear call, values can overlap the other calls; inactive means mostly above about 0.92. The list shows a part of the results.

Experiment: chemical genetic growth profiling, strain panel (AID 1159580);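 further: tested at 20 µM; growth read once vehicle control cultures reached saturation at 30 °C; 1 = growth at the plate median or of vehicle wells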
Conditions: S. cerevisiae deletion strains, growth OD

Measured: normalized growth

CC1CCCC(C)N1NC(=O)c1ccc(Cl)c(S(N)(=O)=O)c1 (stereo unspecified)
inactive: locus YAL013W, strain DEP1, stronger effect = lower value 1 | locus YAL021C, strain ccr4, stronger effect = lower value 1 | locus YAL026C, strain drs2, stronger effect = lower value 1.03 | locus YAL030W, strain snc1, stronger effect = lower value 0.989 | locus YBL061C, strain skt5, stronger effect = lower value 1.02 | locus YBR009C, strain hhf1, stronger effect = lower value 1.02 | locus YBR021W, strain FUR4, stronger effect = lower value 1.09 | locus YBR023C, strain chs3, stronger effect = lower value 1.01 | locus YBR171W, strain sec66, stronger effect = lower value 1.03 | locus YBR229C, strain ROT2, stronger effect = lower value 0.996 | locus YBR231C, strain swc5, stronger effect = lower value 1.05 | locus YBR279W, strain paf1, stronger effect = lower value 1 | locus YCL011C, strain gbp2, stronger effect = lower value 0.932 | locus YCL016C, strain dcc1, stronger effect = lower value 1.02 | locus YCL029C, strain bik1, stronger effect = lower value 0.974 | locus YCL069W, strain vba3, stronger effect = lower value 1 | locus YCR088W, strain abp1, stronger effect = lower value 1.01 | locus YDL005C, strain med2, stronger effect = lower value 1.01 | locus YDL035C, strain GPR1, stronger effect = lower value 1.01 | locus YDL040C, strain nat1, stronger effect = lower value 1.01 | locus YDL074C, strain BRE1, stronger effect = lower value 0.991 | locus YDL101C, strain DUN1, stronger effect = lower value 0.983 | locus YDL134C, strain PPH21, stronger effect = lower value 1 | locus YDL185W, strain tfp1, stronger effect = lower value 0.964 | locus YDL192W, strain arf1, stronger effect = lower value 0.988 | locus YDR001C, strain nth1, stronger effect = lower value 1.01 | locus YDR069C, strain doa4, stronger effect = lower value 1.01 | locus YDR101C, strain arx1, stronger effect = lower value 0.99 | locus YDR137W, strain rgp1, stronger effect = lower value 1.01 | locus YDR150W, strain NUM1, stronger effect = lower value 0.992 | locus YDR159W, strain sac3, stronger effect = lower value 1.02 | locus YDR162C, strain NBP2, stronger effect = lower value 0.997 | locus YDR195W, strain ref2 1 | locus YDR297W, strain sur2, stronger effect = lower value 1.01 | locus YDR318W, strain mcm21, stronger effect = lower value 1 | locus YDR334W, strain swr1, stronger effect = lower value 1.02 | locus YDR335W, strain msn5, stronger effect = lower value 1.02 | locus YDR388W, stronger effect = lower value 0.998 | locus YDR392W, strain spt3, stronger effect = lower value 1.03 | locus YDR502C, strain sam2, stronger effect = lower value 0.993 | locus YEL003W, strain gim4, stronger effect = lower value 1.02 | locus YEL037C, strain rad23, stronger effect = lower value 1.02 | locus YEL061C, strain CIN8 (second series), stronger effect = lower value 1.01 | locus YEL061C, strain CIN8, stronger effect = lower value 1 | locus YER015W, strain faa2, stronger effect = lower value 1.02 | locus YER016W, strain bim1, stronger effect = lower value 1.02 | locus YER110C, stronger effect = lower value 0.983 | locus YER111C, strain swi4, stronger effect = lower value 1.01 | locus YER155C, strain BEM2 (second series), stronger effect = lower value 1.04 | locus YER155C, strain BEM2, stronger effect = lower value 1 | locus YER167W, strain BCK2, stronger effect = lower value 0.997 | locus YFR010W, strain ubp6, stronger effect = lower value 1.03 | locus YGL078C, strain dbp3, stronger effect = lower value 0.997 | locus YGL086W, strain mad1, stronger effect = lower value 1 | locus YGL167C, strain pmr1, stronger effect = lower value 1.01 | locus YGL173C, strain kem1, stronger effect = lower value 1.03 | locus YGL227W, strain vid30, stronger effect = lower value 1.02 | locus YGL240W, strain doc1, stronger effect = lower value 1.01 | locus YGL248W, strain PDE1, stronger effect = lower value 1 | locus YGL253W, strain hxk2, stronger effect = lower value 1.02 | locus YGR078C, strain PAC10, stronger effect = lower value 0.983 | locus YGR135W, strain pre9, stronger effect = lower value 0.993 | locus YGR229C, strain SMI1, stronger effect = lower value 0.991 | locus YGR252W, strain gcn5, stronger effect = lower value 1.2 | locus YHR013C, strain ard1, stronger effect = lower value 1.01 | locus YHR027C, strain rpn1, stronger effect = lower value 1.01 | locus YHR030C, strain SLT2, stronger effect = lower value 0.998 and 0.962 | locus YHR079C, strain IRE1 (second series), stronger effect = lower value 0.985 | locus YHR079C, strain IRE1, stronger effect = lower value 0.949 | locus YHR094C, strain hxt1, stronger effect = lower value 0.986 | locus YHR129C, strain ARP1, stronger effect = lower value 0.984 | locus YHR142W, strain chs7, stronger effect = lower value 1.01 | locus YHR200W, strain rpn10, stronger effect = lower value 1 | locus YIL066C, strain RNR3, stronger effect = lower value 0.995 | locus YIL073C, strain SPO22, stronger effect = lower value 0.874 | locus YIL125W, strain kgd1, stronger effect = lower value 0.956 | locus YIR030C, strain dcg1, stronger effect = lower value 0.998 | locus YJL092W, strain hpr5, stronger effect = lower value 1.02 | locus YJL095W, strain BCK1 (second series), stronger effect = lower value 1.01 | locus YJL095W, strain BCK1, stronger effect = lower value 0.972 and 0.992 | locus YJL115W, strain asf1, stronger effect = lower value 1.01 | locus YJL129C, strain trk1, stronger effect = lower value 1.03 | locus YJL134W, strain LCB3, stronger effect = lower value 0.993 | locus YJL154C, strain vps35, stronger effect = lower value 1.02 | locus YJL164C, strain tpk1, stronger effect = lower value 1 | locus YJL166W, strain qcr8, stronger effect = lower value 0.989 | locus YJL168C, strain set2, stronger effect = lower value 0.993 | locus YJL187C, strain SWE1 (second series), stronger effect = lower value 0.966 | locus YJR043C, strain POL32, stronger effect = lower value 0.982 | locus YJR066W, strain TOR1, stronger effect = lower value 0.962 | locus YJR075W, strain HOC1, stronger effect = lower value 0.985
